# TR SRC2 fluor cs: Total Fluorescence Counterscreen for Inhibitors of the Interaction of Thyroid Hormone Receptor and Steroid Receptor Coregulator 2. TRb/SRC2 Texas Red total fluorescence interference. Potency, µM (top dose mostly 106 µM). actives 0.29% (n = 280,000); active = well fitted curve in either direction with a large enough effect; inconclusive = small, poorly fitted or top-dose-only effect
#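 Flags fluorescent or light-absorbing compounds by total fluorescence, S + 2P, at 555 nm excitation and 632 nm emission. Mixture: 20 nM Texas Red SRC2 peptide, 0.6 uM human TRb LBD, 1 uM T3, 5% DMSO; compound exposure 5 h at ambient temperature.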
# Tau fibril ThT: qHTS for Inhibitors of Tau Fibril Formation, Thioflavin T Binding. AID 1460, 2008. Potency, µM (top dose mostly 57.4 µM), hits mostly inhibitors. actives 2.1% (n = 270,000). Microtubule-associated protein tau (Homo sapiens), P10636. recombinant tau K18 P301L, heparin-induced fibrillization, ThT fluorescence; also: nearly all actives have a fitted effect of over 55% in size
# Target sequence (P10636 561-689 P618L limits assumed): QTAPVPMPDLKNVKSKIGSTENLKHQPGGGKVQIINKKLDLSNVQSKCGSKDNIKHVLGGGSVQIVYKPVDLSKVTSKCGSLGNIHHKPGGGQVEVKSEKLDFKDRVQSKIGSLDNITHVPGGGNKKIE
#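 ThT emission at 510 nm, taken 1 hr after adding 30 uM dye, quantifies aggregates formed when 20 uM heparin acts on human tau K18 P301L for 6 hr at 37 C.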
# Tau FP inhib: qHTS for Inhibitors of Tau Fibril Formation, Fluorescence Polarization; K18 P301L tau heparin fibrillization, Alexa594 FP, 6 h; Potency, µM (highest dose often 57.7 µM), most hits filed as inhibitors; actives 0.39% (n = 280,000); AID 1468, 2008; also: nearly all actives have a fitted effect of over 55% in size
#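 Human K18 P301L fragment (15 uM unlabeled plus 0.24 uM Alexa 594-labeled) in 100 mM sodium acetate pH 7 with compound, aggregation induced by 20 uM heparin for 6 hr at 37 C. ThT (30 uM) added for 1 hr, then Alexa 594 FP read.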
# Tau fluor cs: Counterscreen qHTS for Inhibitors of Tau Fibril Formation, Fluorescence Polarization | Potency, µM (highest dose often 57.7 µM) | actives 0.93% (n = 280,000) | tau K18 P301L (four-repeat tau fragment) Alexa594 fluorescence, heparin fibrillization; also: nearly all actives have a fitted effect of over 55% in size
#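 Human K18 P301L tau (15 uM unlabeled plus 0.24 uM Alexa 594-labeled, final) in 100 mM sodium acetate pH 7 was mixed with compound and 20 uM heparin and incubated 6 hr at 37 C.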
# TRb SRC2 PPI: qHTS for Inhibitors of the Interaction of Thyroid Hormone Receptor and Steroid Receptor Coregulator 2 | Thyroid hormone receptor beta (Homo sapiens), P10828 | TRbeta-SRC2 peptide binding, fluorescence polarization; receptor liganded with 1 µM T3 | Potency, µM (top dose mostly 106 µM), most hits filed as inhibitors | actives 0.065% (n = 280,000) | AID 1469, 2008; also: nearly all actives have a fitted effect of over 50% in size
# Target sequence (P10828 whole entry, looked up): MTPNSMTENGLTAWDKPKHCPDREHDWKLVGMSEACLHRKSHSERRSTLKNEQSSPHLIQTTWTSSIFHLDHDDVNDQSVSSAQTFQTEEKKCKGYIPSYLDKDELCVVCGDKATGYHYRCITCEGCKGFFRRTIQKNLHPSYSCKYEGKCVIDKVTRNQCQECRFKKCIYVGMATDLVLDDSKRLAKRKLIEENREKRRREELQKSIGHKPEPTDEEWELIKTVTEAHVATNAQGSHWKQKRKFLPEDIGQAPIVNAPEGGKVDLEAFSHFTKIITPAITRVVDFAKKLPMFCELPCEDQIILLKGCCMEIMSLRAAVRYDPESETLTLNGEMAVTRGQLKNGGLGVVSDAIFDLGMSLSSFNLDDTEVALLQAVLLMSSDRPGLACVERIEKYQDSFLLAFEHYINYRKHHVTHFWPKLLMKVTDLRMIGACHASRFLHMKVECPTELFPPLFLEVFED
#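 Quantitative HTS by FP: 0.6 uM TRb LBD, 20 nM labeled SRC2 20-mer, 1 uM T3, 5% DMSO; 5 hr ambient incubation; % activity per concentration and potencies from concentration series.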
# Numbers stand for hits; 0 = inactive; ? = inconclusive; - = no result given; ! = repeats disagree; [ ] = remark or other dose. The list is not random: actives were taken first. Their share in the collection is about 3.1%. Unless noted, calls follow the shape of the dose curve; as a rule, active = well fitted curve in the direction sought with a large enough effect; inconclusive = small, poorly fitted or top-dose-only effect, or another doubt; inactive = no such curve, though single readings can be large; an effect the other way counts as inactive or inconclusive.
SMILES,TR SRC2 fluor cs,Tau fibril ThT,Tau FP inhib,Tau fluor cs,TRb SRC2 PPI
O=C1C(Cl)=C(Nc2ccccc2O)C(=O)N1CCc1ccccc1,0,10µM,?,?,0
CC(=O)N1CCN(c2ccc(Nc3nc(C)nc4c3oc3ccccc34)cc2)CC1,0,8.9µM,0,?,0
COc1ccc(CCn2c(NN)nc3c2c(=O)[nH]c(=O)n3C)cc1,0,-,?,?,0
CN(C)n1cnc2ccsc2c1=O,0,0,0,0,0
O=C1c2ccccc2-c2onc3ccc(Oc4ccccc4)c1c23,0,4.47µM,?,6.31µM[quencher],0
N#CC(C#N)=C1C=CC=CN1/C(=C\c1ccco1)C(=O)c1ccc(-c2ccccc2)cc1,0,16µM,?,0,0
O=C1N=C(N2CCN(c3ccccc3)CC2)S/C1=C/c1ccco1,0,?,0,0,0
Cc1nc2cccnc2n1C1CCN(C(=O)Nc2ccc(Cl)cc2)CC1,0,0,0,0,0
O=C(CSc1cccc2cccnc12)N/N=C/c1ccc(O)cc1,0,?,0,0,0
O=C(/C=C/c1ccc2c(c1)OCCCO2)c1ccc2ccccc2c1O,0,3.2µM,0,?,0
O=C(/C(=C/c1cccnc1)n1ccnc1)c1ccc(Cl)cc1Cl,0,0,0,0,0
COC(=O)C1=C(C)N(Cc2ccc(C)cc2)C(=O)/C1=C\c1ccc(O)c(OC)c1,0,14µM,?,?,0
O=C(Nc1ccc(N2CCCC2)c(S(=O)(=O)Nc2cccc(C(F)(F)F)c2)c1)c1cccs1,0,0,0,10µM[quencher],0
C[C@@](N)(C(=O)O)c1cccc(CC(=O)O)c1,0,0,0,0,0
Cc1nn(-c2ccccc2)c2c1C1(C(=O)N(C)c3ccccc31)C(C#N)=C(N)O2 (stereo unspecified),0,22µM,?,?,0
O=C(OCn1ncc(Br)c(Br)c1=O)c1ccccc1Cl,0,8.91µM,?,0,0
CCn1c(CN2CCCCC2)nc2cc(NC(=O)COc3ccccc3C(C)(C)C)ccc21,282µM[quencher],0,0,0,0
Oc1ccc(/C=N\Nc2cc(N3CCOCC3)nc(N3CCOCC3)n2)c(O)c1,0,?,0,?,0
CCOc1cc(/C=C2\C(=O)N(CCc3ccc(OC)c(OC)c3)C(C)=C2C(=O)OC)ccc1O,0,28µM,?,?,0
COc1ccc(Cl)cc1NS(=O)(=O)c1ccc2[nH]c3c(c2c1)CCCC3,0,0,0,8.9µM[quencher],0
COc1ccc(NC(=O)CCc2c(C)nc3nc(CNC(=O)OC(C)(C)C)nn3c2C)cc1OC,0,0,0,0,0
Cc1ccc(O)c(CNc2cccc3cccnc23)c1,0,?,0,14µM[quencher],0
CCC(=O)N1C2=C(c3ccccc3[C@@H]1CC(=O)Nc1ccc3ccccc3c1)[C@@H]1C(=O)N(c3ccccc3)C(=O)[C@@H]1[C@H](C)C2,0[11.2 µM],0[11.5 µM],0[11.6 µM],0[11.6 µM],0[11.2 µM]
Cc1c(C#N)c(O)n(CCO)c(=O)c1N=Nc1ccc(S(N)(=O)=O)cc1,0,13µM,0,0,0
COc1ncnc2sc(-c3ccccc3)cc12,0,0,0,0,0
SMILES,TR SRC2 fluor cs,Tau fibril ThT,Tau FP inhib,Tau fluor cs,TRb SRC2 PPI
CCOc1cc(/C=C2\SC(=S)N(Nc3ccccc3)C2=O)ccc1O,0,11µM,0,13µM[quencher],?
COc1ccccc1/C=C1\S/C(=N/NC(=O)c2cccc(Br)c2)NC1=O,0,12.6µM,0,?,0
O=C(O)CCCN1C(=O)/C(=C\c2ccco2)SC1=S,0,22µM,?,0,0
Cn1c(=O)c2c(ncn2CC(=O)Nc2cccc(Cl)c2Cl)n(C)c1=O,0,0,0,0,0
CCC12CCCN3CCc4c(n(c5ccccc45)C(O)(C(=O)OC)C1)C32 (stereo unspecified),0,18µM,?,?,0
COc1cc(C2Nc3cccc4cccc(c34)N2)ccc1OC(C)=O,0,?,0,?,0
CC1=C(C#N)C(=O)NC(=O)/C1=C\c1ccc(-c2cc(C)c(C)cc2[N+](=O)[O-])o1,0,25µM,?,?,0
FC(F)(F)c1ccc(C2Nc3cccc4cccc(c34)N2)cc1,0,?,0,0,0
Cc1nn(-c2ccccc2)c2c1C1(C(=O)N3c4c(cccc41)C(C)CC3(C)C)C(C#N)=C(N)O2 (stereo unspecified),0,?,?,?,0
COc1ccc(NS(=O)(=O)c2cccc(C(=O)N/N=C/c3cn(-c4ccccc4)nc3-c3ccc(OC)cc3)c2)cc1,0,?,32µM,?,0
CCOC(=O)C1=C(C)N=c2s/c(=C\c3cccn3C)c(=O)n2C1c1cccc(OC)c1OC (stereo unspecified),0,?,0,0,0
COc1ccc(OC)c(C2OCCC=CC2C)c1 (stereo unspecified),0[11.2 µM],0[11.5 µM],0[11.6 µM],0[11.6 µM],0[11.2 µM]
O=C1CCCCCN1Sc1ccccc1,0,14µM,?,0,0
COc1ccc(Nc2nc3ccccc3s2)cc1,0,0,0,0,0
Cc1ccc(NC(=O)c2cc3nc(-c4ccc5c(c4)OCO5)cc(C(F)(F)F)n3n2)cc1Cl,0,?,0,0,0
CCOc1cc(C2C(C#N)=C(N)SC(N)=C2C#N)ccc1OCCN1CCOCC1,0,25.1µM,?,0,0
Fc1ccc(NCc2nnc3n2CCCCC3)cc1Cl,0,0,0,0,0
Cc1cccc(C2=NN(c3ccc(Br)cc3)[C@@H](C(=O)N3CCOC3=O)[C@@H]2c2ccc(Cl)cc2)c1,0,0,0,?,0
Cc1ccc(-c2cccc(-c3cc(=O)oc4ccc(C(C)(C)C)cc34)c2)cc1,0,?,0,0,0
COc1ccc(Nc2oc(COc3ccc(Cl)cc3)nc2C#N)cc1,0,?,0,20µM[quencher],0
COC(=O)c1cc(C)nc2c1c(=O)nc(SCc1ccccc1C)n2C1CC1,0,0,0,0,0
COc1cccc(NC(=O)CSc2nc(-c3ccccc3Cl)nc3c2Cc2c(CO)cnc(C)c2O3)c1,0,0,0,0,0
CCCCC1=CC2=CC(=O)C(C)(OC(=O)CCc3ccccc3)C(=O)C2=CO1 (stereo unspecified),0,25µM!,?,?,0
Oc1ccc(Nc2nc(-c3ccc(O)cc3)cs2)cc1,?,6.3µM,0,14µM[quencher],0
Cc1sc(NC(=O)c2sc3nc4c(C)cccc4cc3c2N)c(C#N)c1C,0,16µM,0,?,0

# Source: PubChem
